# Source: PubChem BioAssay (NCI)
# About 83,000 compounds went through this panel and 20% of them were active in at least one assay; those are over-represented in the sample as a whole.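 The test compound was applied at a single concentration to cells in 96-well plates for 48 hours, and percent growth was recorded.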 Values without a mark were called inactive. Active and inactive are the calls of the source. The calls were made as follows: active = growth percent below 10; inactive = the rest.
# Legend:
# Assay in all cases: NCI-60 one-dose screen, 48 h (100 = growth as untreated, 0 = no growth, -100 = all killed)
# Details in all cases: 10 µM unless noted
# [1] = test system: DU-145 prostate
# [2] = test system: K-562 leukemia
# [3] = test system: MALME-3M melanoma
# [4] = test system: MDA-MB-231 breast
# [5] = test system: SF-268 CNS
# [6] = test system: SF-295 CNS
# [7] = test system: SF-539 CNS
# [8] = test system: M14 melanoma
# [9] = test system: RXF 393 renal
# [10] = test system: UACC-257 melanoma
SMILES,growth [1],growth [2],growth [3],growth [4],growth [5],growth [6],growth [7],growth [8],growth [9],growth [10]
COc1ccc(C(=O)/C=C/c2ccc(C)cc2)cc1OC,11.3%,21.1%,101%,90.7%,57.3%,101%,70.3%,99.2%,–,–
N[C@H](CS)C(=O)O,121%,107%,91%,114%,119%,94.4%,89.7%,116%,–,–
COc1cc(-c2n[nH]nc2-c2ccccn2)cc(OC)c1OC,112%,90.6%,90.5%,98.3%,114%,115%,104%,113%,–,–
Nc1ccc(N=Nc2ccccc2)cc1[N+](=O)[O-],109%,87.4%,–,65.8%,85.3%,113%,92.6%,104%,104%,103%
CCN(CC)CCOCC[C@H]1CC[C@H]2[C@@H]3[C@H](C)Cc4cc(OS(N)(=O)=O)ccc4[C@H]3CC[C@]12C,-58.6% (active),-63.8% (active),-67.5% (active),-67.3% (active),-80.2% (active),-65% (active),-96.1% (active),-97.1% (active),–,–
CN(C)CCC(=O)Nc1ccc(-n2cc(-c3cccc(NC(=S)Nc4cccc(-c5cn(-c6ccc(NC(=O)CCN(C)C)cc6)nn5)c4)c3)nn2)cc1,115%,18.6%,–,107%,98.6%,65.3%,97.6%,112%,135%,117%
C1CCC(C(CC2CCCCN2)C2CCCCC2)CC1 (stereo unspecified),14%,-64.9% (active),-73.2% (active),1.11% (active),49.9%,-62.9% (active),-35.9% (active),-88.2% (active),–,–
Cc1cc(-c2ccccc2)cc(C)n1,125%,98%,–,101%,111%,101%,102%,103%,117%,108%
c1ccc(-c2oc(-c3ccccc3)c3ccccc23)cc1,90.3%,86.5%,–,91%,102%,102%,104%,–,116%,108%
Nc1ncnc2c1CN(Cc1ccccc1)CC2,132%,98.1%,–,104%,105%,105%,99.2%,111%,122%,111%
COc1ccc(C2CC(c3ccc4c(c3)OCO4)=NN2C=O)cc1 (stereo unspecified),107%,90.3%,–,84.2%,108%,113%,98.8%,102%,100%,110%
C(=C1c2ccccc2-c2ccccc21)c1ccncc1,84.9%,11.4%,–,44.2%,54.8%,35.6%,56.3%,18.7%,72.3%,74.5%
NS(=O)(=O)N(c1cc(C(F)(F)F)cc(C(F)(F)F)c1)C1CCN(Cc2ccc(C(F)(F)F)cc2)CC1,8.8% (active),21%,71.2%,19.1%,38.5%,49.8%,0.806% (active),-0.587% (active),–,–
Cc1cc(C)c2c(N)c3cccc(C)c3nc2n1,2.87% (active),-11.1% (active),-23.3% (active),14.7%,9.97% (active),1.7% (active),1.42% (active),-35.1% (active),–,–
CN(C)CCCN=c1cc2c(=O)n(CCCN(C)C)c(=O)c3c(NCCCN(C)C)cc4c(O)n(CCCN(C)C)c(=O)c1c4c3-2,-40.7% (active),6.48% (active),–,-0.632% (active),1.31% (active),-34.8% (active),-23% (active),3.47% (active),-68.3% (active),-27.3% (active)
O=c1c2c(=NCCCN3CCCC3)cc3c(=O)n(CCCN4CCCC4)c(=O)c4c(NCCCN5CCCC5)cc(c(O)n1CCCN1CCCC1)c2c4-3,-16.1% (active),6.04% (active),–,-9.58% (active),-7.1% (active),-42.5% (active),-32.6% (active),-63.1% (active),-67.6% (active),-29.8% (active)
CCOC(=O)c1cnc2c(C)cc(C)cc2c1NCCCN(C)C,35.4%,8.6% (active),51%,35.7%,35.7%,29.9%,28.9%,34.2%,–,–
Cc1sc2nc3c4ccccc4c(NCCCN(C)C)nn3c(=O)c2c1C,41.5%,-73.8% (active),-42.2% (active),-23.6% (active),66.7%,65.6%,29%,-95.6% (active),–,–
CC(NC(=O)Oc1cccc2ccccc12)c1ccccc1 (stereo unspecified),107%,84.1%,–,77.6%,78.1%,107%,97.9%,107%,105%,73.2%
